“And” between values parts separate entries of the source, which are not always exact repeats. Identical values can stand only once. Out of some 370,000 compounds screened, about 1,600 (0.43%) were called active. Cut-off read from the data, not from the text of the source: active = inhibition above about 24%; inactive = the rest. The list comes from a sample in which actives are over-represented; it also holds similar structures and randomly drawn compounds.
Molecular target: Major prion protein (Homo sapiens) (UniProt P04156)
Assay: reduces human prion protein on the cell surface, primary screen, cell-based, TR-FRET (AID 720596); note: 0% = median of the test wells and 100% = reference compound wells
Conditions: cell surface PrPC, TR-FRET read-out; at 13.8 µM; active compounds read high

For `O=C(CNC(=O)c1ccccc1)OC(C(=O)Nc1cc([N+](=O)[O-])ccc1F)c1ccccc1` (centres undefined), which inhibition is on record?
Its inhibition is 9.58% (inactive).

With `CC(=O)N1CCCc2cc(S(=O)(=O)N3CCCC(C(=O)N4CCN(c5cccc(Cl)c5)CC4)C3)ccc21` (centres undefined) as the compound, how does the inhibition read?
Its inhibition is 40.4% (active).

With `CCCCc1nc2cc(C(=O)NCCc3cnn(C)c3)ccc2o1` as the compound, how does the inhibition read?
The inhibition was -7.17% (inactive).

`Cc1nc(NC(=O)CCC(=O)O)sc1C(=O)N(C)C` was tested. Which inhibition did it give?
The inhibition was 0.26% (inactive).

With `FC(F)(F)c1cccc(NC(=S)OC2CCC23CCC(c2ccccc2)CC3)c1` (centres undefined) as the compound, how does the inhibition read?
The inhibition was 24.4% (active).

With `Cc1ccc(OC(=O)c2c(C)nn(-c3ccccc3)c2C)cc1` as the compound, how does the inhibition read?
The inhibition was 4.97% (inactive).

How did the inhibition turn out when `CCC(C)[C@@H](C(=O)OC)N(CCc1cn(Cc2ccccc2)nn1)S(=O)(=O)c1ccccc1Br` (some centres undefined) was run?
The inhibition was 2.07% (inactive).

With `CN1CCn2cnc(C(=O)NCC(=O)OC(C)(C)C)c2C1=O` as the compound, how does the inhibition read?
Its inhibition is -0.34% (inactive).

How did the inhibition turn out when `O=C(Nc1nnc([C@H]2C[C@H](O)[C@@H](CO)O2)s1)c1cccc(Cl)c1` was run?
The inhibition was -5.24% (inactive).

With `c1ccc(CCC2=NCCn3cccc32)cc1` as the compound, how does the inhibition read?
The inhibition was -4.1% (inactive) and -18.3% (inactive).

How did the inhibition turn out when `Cc1c(S(=O)(=O)N2CC(C)CC(C)C2)c(=O)n(C)c(=O)n1C` (centres undefined) was run?
Its inhibition is 5.95% (inactive).

Which inhibition does the source give for `Cc1cc(=O)n2[nH]c(-c3sccc3-n3c(C)ccc3C)cc2n1` here?
Its inhibition is 13.4% (inactive).

With `C[C@H]1CN([C@@H](C)CO)C(=O)c2cc(C3=CCCCC3)cnc2O[C@@H]1CN(C)C(=O)Cc1ccccc1` as the compound, how does the inhibition read?
Its inhibition is -9.73% (inactive).

For `Cc1ccc(Sc2ccc(NC(=O)c3ccc(F)cc3)cc2C#N)cc1`, which inhibition is on record?
Its inhibition is -3.85% (inactive).

How did the inhibition turn out when `COc1ccc2c(c1)c(=O)c(C(=O)c1ccc(Cl)cc1)cn2CC(=O)Nc1ccc(F)cc1` was run?
Its inhibition is 0.3% (inactive).

With `O=C(N/N=C/c1c(O)n(C2CC2)c(=S)[nH]c1=O)c1ccccc1Cl` as the compound, how does the inhibition read?
The inhibition was 6.86% (inactive).

Which inhibition does the source give for `Cc1cc2cc(CNC(=O)c3cccs3)ccc2[nH]1` here?
Its inhibition is 7.85% (inactive).

Which inhibition does the source give for `O=C(COc1ccc2ccc(=O)oc2c1)NCC(O)c1ccccc1` (centres undefined) here?
Its inhibition is -8.2% (inactive).

`CN(C)C(=O)c1nc2ccc(Cl)cn2c1CNCc1cccc(OC(F)(F)F)c1` was tested. Which inhibition did it give?
The inhibition was -9.54% (inactive).

How did the inhibition turn out when `CCc1c(N=O)c(-c2ccccc2)n(O)[n+]1[O-]` was run?
Its inhibition is -1.69% (inactive).

How did the inhibition turn out when `C=CCOc1cccc(C2C(C(=O)c3ccc(C)o3)=C(O)C(=O)N2CCN2CCOCC2)c1` (centres undefined) was run?
The inhibition was -10.8% (inactive).

With `Cc1ccc(NS(=O)(=O)c2cccs2)cc1S(=O)(=O)N1CCCCCC1` as the compound, how does the inhibition read?
The inhibition was 2.21% (inactive).

With `CC(=O)NC(NC(=S)Nc1c(C)n(C)n(-c2ccccc2)c1=O)C(Cl)(Cl)Cl` (centres undefined) as the compound, how does the inhibition read?
Its inhibition is -1.39% (inactive).

For `O=C(Nc1ccc([N+](=O)[O-])cc1)C1CC12CCC2` (centres undefined), which inhibition is on record?
Its inhibition is 3.59% (inactive).

For `Cc1ccc(Cl)cc1N1CCN(C(=O)c2cccc3c(=O)c(C)c(-c4ccccc4)oc23)CC1`, which inhibition is on record?
The inhibition was 3.53% (inactive).

With `Cc1cc2ccccc2n1CCNC(=O)COc1ccc2ccccc2c1` as the compound, how does the inhibition read?
The inhibition was 45.2% (active).

With `CSc1ncc(C(=O)Nc2ccc(C)cc2C)c(C)n1` as the compound, how does the inhibition read?
Its inhibition is -0.45% (inactive).

`CCOC(=O)C1=CCC(c2ccc(F)cc2)N(S(=O)(=O)c2ccc(C)cc2)C1` (centres undefined) was tested. Which inhibition did it give?
The inhibition was 0.96% (inactive).

`Cc1cc(C)n(CCNS(=O)(=O)c2ccc(Cl)cc2)n1` was tested. Which inhibition did it give?
Its inhibition is -3.39% (inactive).

Which inhibition does the source give for `Nc1nc2c(Br)ccc(Br)c2cc1C(=O)NCCc1ccccc1` here?
The inhibition was 6.33% (inactive).

Which inhibition does the source give for `CC(C)(C)c1ccc(C(=O)Nc2cc(Cl)c(Br)cc2C(=O)O)cc1` here?
The inhibition was 21% (inactive).

For `CCN(Cc1ccccc1)C(=O)CN1C(=S)NC(C)(C)CC1C` (centres undefined), which inhibition is on record?
The inhibition was 6.01% (inactive).

For `Cc1ccccc1N1CCN(C(=O)c2cccnc2)CC1`, which inhibition is on record?
The inhibition was -4.83% (inactive).

For `Fc1ccc2[nH]c3c(N4CCSCC4)ncnc3c2c1`, which inhibition is on record?
Its inhibition is 40.8% (active).

How did the inhibition turn out when `c1ccc(-n2ncc(-c3nn[nH]n3)n2)cc1` was run?
The inhibition was 1.91% (inactive).

`Cc1ccc(Cn2cc(C(=O)NN)c(=O)c3ccc(F)cc32)cc1` was tested. Which inhibition did it give?
The inhibition was -1.23% (inactive).

`CCOC(=O)c1c(C)oc2cc(Br)c(OCC(N)=O)cc12` was tested. Which inhibition did it give?
Its inhibition is -4.57% (inactive).

With `CCOC(=O)c1c(-c2ccccc2)oc2cc(Br)c(O)cc12` as the compound, how does the inhibition read?
Its inhibition is 58.6% (active).

With `CC1(C)CC(N2CCN(C(c3ccccc3)c3ccccc3)CC2)=CC(=[N+]2CCCCC2)C1` as the compound, how does the inhibition read?
Its inhibition is 24.4% (active).

How did the inhibition turn out when `Cc1sc2ncnc(SCC(=O)NC3CCS(=O)(=O)C3)c2c1C` (centres undefined) was run?
The inhibition was 9.26% (inactive).

Which inhibition does the source give for `O=C(Nc1c(Cl)c(C2CC2)nn1-c1ccccc1)C(Cl)(Cl)Cl` here?
The inhibition was 1.29% (inactive).

For `O=c1[nH]cccc1-c1nc2ccccc2n1Cc1ccc(Cl)cc1`, which inhibition is on record?
The inhibition was 48.8% (active).

With `O=C(CCn1nnnc1CN1CCOCC1)N1CCC(c2ccccc2Cl)C1` (centres undefined) as the compound, how does the inhibition read?
Its inhibition is 1.76% (inactive).

How did the inhibition turn out when `CC12CN(Cc3ccccc3)CC(C)(CN(Cc3ccccc3)C1)C2=NO` was run?
The inhibition was -7.09% (inactive).

With `NC(=O)C1CCN(Cc2nc3c(Br)cc(Br)cc3c(=O)[nH]2)CC1` as the compound, how does the inhibition read?
The inhibition was 28.2% (active).

With `CC1(C)CC(=O)C(C=NCc2cccnc2)=C(O)C1` as the compound, how does the inhibition read?
Its inhibition is 6.76% (inactive).

How did the inhibition turn out when `Cc1ccc(S(=O)(=O)N2CCOCC2)cc1NC(=O)c1ccncc1` was run?
The inhibition was 7.08% (inactive).

With `O=C(CCCNS(=O)(=O)c1cccc2nsnc12)NCCN1CCN(c2ccccc2F)CC1` as the compound, how does the inhibition read?
The inhibition was -22.9% (inactive).

With `C=C(C)c1cccc(C(C)(C)NC(=O)NCCN(CC)CC)c1` as the compound, how does the inhibition read?
Its inhibition is -1.16% (inactive).

`O=C(Cc1ccccc1)Nc1cccc(NC(=O)c2ccccc2)c1` was tested. Which inhibition did it give?
The inhibition was 30.2% (active).

With `COc1cc(OC)c(C(=O)OC(C)C(=O)Nc2cc(C(F)(F)F)ccc2Cl)cc1OC` (centres undefined) as the compound, how does the inhibition read?
The inhibition was -3.19% (inactive).

Which inhibition does the source give for `O=C(O)C#Cc1cccc2ccccc12` here?
Its inhibition is 17.9% (inactive).

How did the inhibition turn out when `O=C(/C(=N\O)n1cncn1)c1ccc(Br)cc1Br` was run?
The inhibition was -3.03% (inactive).

With `O=C(Cn1c(-c2cscn2)nc2ccccc21)Nc1ccc(Cl)cc1` as the compound, how does the inhibition read?
Its inhibition is 16.8% (inactive).

How did the inhibition turn out when `Cc1c(C)n2c(SCC(=O)N3CCCC3)nnc2[nH]c1=O` was run?
The inhibition was -1.9% (inactive).

With `CC(=O)N1c2ccc(S(=O)(=O)N3CCC(C(=O)NC4CCCCC4C)CC3)cc2CC1C` (centres undefined) as the compound, how does the inhibition read?
Its inhibition is 6.59% (inactive).

For `Cc1nnc(NC(=O)CCC(=O)N2CCC(C)CC2)s1`, which inhibition is on record?
The inhibition was -8.95% (inactive).

`COc1ccc(CCN2C(=O)C3CC=C(C)CC3C2=O)cc1OC` (centres undefined) was tested. Which inhibition did it give?
The inhibition was -3.31% (inactive).

For `CCc1ccc(OCC(=O)N(Cc2ccccc2)C2CCS(=O)(=O)C2)cc1` (centres undefined), which inhibition is on record?
The inhibition was 7.58% (inactive).
